From PubChem BioAssay
Active and inactive are the calls of the source.

How the values were obtained:
[1] = tested on: Human papillomavirus type 1a protein E7 (residues 44-93); assay: HPV1a E7 fragment binders on microarrays, primary screen, biochemical, small-molecule microarray, residues 44-93, 635 nm fluorescence (AID 1108); details: small-molecule microarray binding, fluorescence 635 nm; higher = more signal;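 also: E7 fragment applied at 1 µg/mL in TBST for 1 h at 4 C; score combines spot fluorescence with its signal to noise ratio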
[2] = modulators of HCV replicon luciferase signal, primary screen, HCV replication inhibitor project, Huh7 cells, luciferase reporter (AID 1109); details: 48 h, higher = more signal;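 also: huh7 hepatoma cells harbouring a luciferase neomycin HCV replicon reporter; luciferase luminescence as measure of HCV replicon replication; test concentration not given here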
[3] = molecular target: Left-right determination factor 2 (Homo sapiens) (UniProt O00292); assay: LEFTY2 binders on small-molecule microarrays, primary screen, biochemical, small-molecule microarray, 635 nm fluorescence scan (AID 1110); details: LEFTY2 binding, higher = more signal
Chain of Left-right determination factor 2 (Homo sapiens) (O00292 whole entry, looked up): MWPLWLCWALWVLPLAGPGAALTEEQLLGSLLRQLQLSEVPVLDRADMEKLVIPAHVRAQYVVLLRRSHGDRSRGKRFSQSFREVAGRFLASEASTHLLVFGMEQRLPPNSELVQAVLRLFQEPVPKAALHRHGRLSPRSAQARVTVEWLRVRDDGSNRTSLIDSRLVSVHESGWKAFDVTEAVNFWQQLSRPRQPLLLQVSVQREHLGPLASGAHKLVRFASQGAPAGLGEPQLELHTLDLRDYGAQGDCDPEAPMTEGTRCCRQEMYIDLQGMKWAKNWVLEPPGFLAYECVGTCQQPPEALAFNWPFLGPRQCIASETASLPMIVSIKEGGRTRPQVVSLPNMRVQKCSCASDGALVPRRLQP

[4] = molecular target: Calmodulin-1 (Homo sapiens) (UniProt P0DP23); assay: CALM1 binders on microarrays, EGTA buffer, profiling panel, biochemical, small-molecule microarray, Cy5-labelled CALM1 (AID 1111); details: Cy5-CALM1 binding fluorescence, higher = more signal;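 also: labelled calmodulin applied in Tris saline Tween buffer holding calcium plus EGTA and DTT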
[5] = molecular target: Calmodulin-1 (Homo sapiens) (UniProt P0DP23); assay: calcium-bound CALM1 binders on microarrays, profiling panel, artefact control for SMM control-protein annotation, biochemical, small-molecule microarray, Cy5-labelled CALM1, plus calcium (AID 1112); details: Cy5-CALM1 binding fluorescence, higher = more signal;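 also: score merges spot fluorescence with signal to noise from triplicate slides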
[6] = small-molecule microarray binders of probe aWnt5a, primary screen, biochemical, biotinylated probe, 635/667 nm fluorescence (AID 1113); details: higher = more signal;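 also: score merges 667 nm fluorescence intensity with signal-to-noise per printed feature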
[7] = small-molecule microarray binders of probe aShh, primary screen, biochemical, biotinylated probe, 635/667 nm fluorescence (AID 1114); details: higher = more signal;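 also: probe is biotin-labelled aShh protein from a stem cell growth factor screen; measures binding of labelled protein to compounds printed on the slide; score merges feature fluorescence at 667 nm with signal-to-noise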
[8] = small-molecule microarray binders of probe aNog, primary screen, biochemical, biotinylated probe, 635/667 nm fluorescence (AID 1115); details: higher = more signal;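 also: probe is biotinylated aNog protein used at 0.15 µg/mL for 1 h at 4 C; z-score combines 667 nm fluorescence of each spot with its signal to noise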
[9] = molecular target: Torsin-1A-interacting protein 1 (Homo sapiens) (UniProt Q5JTV8); assay: LAP1 binders from COS7 cell lysate, primary screen, small-molecule microarray, 635/667 nm fluorescence (AID 1116); details: COS7-hLAP1 lysate binding, 635 nm fluorescence, higher = more signal
Chain of Torsin-1A-interacting protein 1 (Homo sapiens) (Q5JTV8 whole entry, looked up): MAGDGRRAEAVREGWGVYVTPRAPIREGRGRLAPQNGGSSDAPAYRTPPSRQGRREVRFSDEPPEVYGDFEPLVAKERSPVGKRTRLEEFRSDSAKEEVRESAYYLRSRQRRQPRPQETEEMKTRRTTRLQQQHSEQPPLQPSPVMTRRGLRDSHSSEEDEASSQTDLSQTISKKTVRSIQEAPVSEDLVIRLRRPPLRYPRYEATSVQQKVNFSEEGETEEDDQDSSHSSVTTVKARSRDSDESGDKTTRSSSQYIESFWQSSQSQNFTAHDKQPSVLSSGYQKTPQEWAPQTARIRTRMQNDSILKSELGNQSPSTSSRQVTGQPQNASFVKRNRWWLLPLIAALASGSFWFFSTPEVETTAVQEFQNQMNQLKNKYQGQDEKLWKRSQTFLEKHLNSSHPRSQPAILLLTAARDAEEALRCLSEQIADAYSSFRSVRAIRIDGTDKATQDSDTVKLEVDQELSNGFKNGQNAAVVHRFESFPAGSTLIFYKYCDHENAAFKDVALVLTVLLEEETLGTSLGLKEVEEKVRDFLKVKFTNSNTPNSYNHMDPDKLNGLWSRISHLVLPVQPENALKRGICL

[10] = molecular target: Alpha-bungarotoxin (Bungarus multicinctus) (UniProt P60615); assay: alpha-bungarotoxin binders on microarray, profiling panel, artefact control for SMM control protein annotation, biochemical, small-molecule microarray, Alexa647 label, 635/667 nm fluorescence (AID 1117); details: alpha-BTX-A647 binding fluorescence, higher = more signal
Chain of Alpha-bungarotoxin (Bungarus multicinctus) (P60615 whole entry, looked up): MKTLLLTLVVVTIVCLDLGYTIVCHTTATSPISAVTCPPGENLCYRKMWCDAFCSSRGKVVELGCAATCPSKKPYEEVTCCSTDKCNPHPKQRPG

Albumin (Bos taurus) = Albumin (Bos taurus) (UniProt P02769); assay: bovine serum albumin binders on microarray, profiling panel, artefact control for SMM control protein annotation, biochemical, small-molecule microarray, Alexa647 label, 635/667 nm fluorescence (AID 1118); details: BSA-A647 binding, fluorescence 635 nm, higher = more signal;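 also: score merges 667 nm emission intensity and signal-to-noise per printed compound spot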
Chain of Albumin (Bos taurus) (P02769 whole entry, looked up): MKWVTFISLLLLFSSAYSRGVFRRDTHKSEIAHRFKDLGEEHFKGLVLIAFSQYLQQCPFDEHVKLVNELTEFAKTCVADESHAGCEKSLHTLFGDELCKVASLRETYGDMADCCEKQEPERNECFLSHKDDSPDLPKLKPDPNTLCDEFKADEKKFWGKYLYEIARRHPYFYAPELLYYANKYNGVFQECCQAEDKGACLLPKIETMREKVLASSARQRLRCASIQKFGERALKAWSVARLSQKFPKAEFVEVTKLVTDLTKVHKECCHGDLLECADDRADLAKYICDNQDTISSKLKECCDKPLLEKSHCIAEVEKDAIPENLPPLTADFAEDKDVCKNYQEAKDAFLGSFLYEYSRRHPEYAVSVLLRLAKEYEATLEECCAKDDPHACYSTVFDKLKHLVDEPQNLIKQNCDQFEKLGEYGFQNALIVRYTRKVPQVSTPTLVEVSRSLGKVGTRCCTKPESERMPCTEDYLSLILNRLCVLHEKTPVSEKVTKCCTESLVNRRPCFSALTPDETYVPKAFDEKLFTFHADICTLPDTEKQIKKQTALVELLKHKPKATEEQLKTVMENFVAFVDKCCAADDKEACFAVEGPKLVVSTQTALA

[11] = small-molecule microarray binders of probe aXIP, primary screen, biochemical, NeuroSMM set, 635/667 nm fluorescence (AID 1119); details: higher = more signal, called active from +8 up or from −8 down;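 also: probe is the protein aXip251-270 applied at 1 µg/mL to compound-printed slides; binding of probe to printed compounds measured as 667 nm fluorescence plus signal to noise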
[12] = small-molecule binders of probe aNOTCH3, primary screen, biochemical, small-molecule microarray, 635/667 nm fluorescence (AID 1120); details: higher = more signal;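 also: probe is a biotin-tagged antibody raised against NOTCH3 rather than NOTCH3 protein; score merges spot fluorescence near 667 nm with spot signal to noise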
[13] = small-molecule binders of probe aNOTCH2, primary screen, biochemical, small-molecule microarray, 635/667 nm fluorescence (AID 1121); details: higher = more signal;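 also: score merges feature fluorescence read at 667 nm with its signal to noise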
[14] = molecular target: Carbonic anhydrase 2 (Homo sapiens) (UniProt P00918); assay: CAII small-molecule binders, profiling panel, biochemical, small-molecule microarray, Alexa647-labelled CAII (AID 1122); details: CAII-A647 binding fluorescence, higher = more signal
[15] = COS7 lysate on small-molecule microarray, probe aHis, 635 nm (AID 1123); details: COS7 cell lysate, fluorescence, higher = more signal;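 also: z-score combines 667nm fluorescence intensity with signal-to-noise per printed compound spot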
[16] = compound binding in COS7 lysate, probe aLAP1, primary screen, cell lysate, small-molecule microarray (AID 1124); details: probe aLAP1, fluorescence, higher = more signal;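 also: lysate comes from COS7 cells expressing LAP1 and is applied at 0.3 µg/mL; score merges spot fluorescence near 667 nm with signal-to-noise over triplicate slides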
Sam68 (KHDRBS1) = assay: Sam68 small-molecule binders, primary screen, biochemical, small-molecule microarray, 635 nm fluorescence (AID 1125); details: small-molecule microarray binding, higher = more signal;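 also: score merges 667 nm channel intensity with signal to noise over triplicate slides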
[17] = tested on: Chordin-like protein 2 (CHRDL2); assay: CHRDL2 small-molecule binders, primary screen, biochemical, small-molecule microarray, 635 nm fluorescence (AID 1126); details: small-molecule microarray binding, fluorescence 635 nm; higher = more signal;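 also: printed compound slides probed with Chrdl2 protein at 4 µg/mL for 1 h at 4 C; score merges 667 nm emission intensity with signal to noise over three replicate slides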
[18] = molecular target: Concanavalin-A (Canavalia ensiformis) (UniProt P02866); assay: ConA small-molecule binders, primary screen, artefact control for SMM control protein annotation, biochemical, small-molecule microarray, Alexa647 label, 635 nm (AID 1127); details: ConA-A647 binding fluorescence, higher = more signal;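 also: z combines 667 nm emission intensity with signal-to-noise across three replicate slides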
Chain of Concanavalin-A (Canavalia ensiformis) (P02866 whole entry, looked up): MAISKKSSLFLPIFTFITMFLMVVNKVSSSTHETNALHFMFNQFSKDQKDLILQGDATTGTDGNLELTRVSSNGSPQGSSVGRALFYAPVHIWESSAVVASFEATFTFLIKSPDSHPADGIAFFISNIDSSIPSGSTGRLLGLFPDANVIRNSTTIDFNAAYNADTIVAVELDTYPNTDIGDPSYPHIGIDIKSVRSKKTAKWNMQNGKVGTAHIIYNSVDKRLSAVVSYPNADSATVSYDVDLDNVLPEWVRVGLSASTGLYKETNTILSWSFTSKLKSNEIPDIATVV

Compound | composite z-score [1] | z-score [2] | composite z-score [3] | composite z-score [4] | composite z-score [5] | composite z-score [6] | composite z-score [7] | composite z-score [8] | composite z-score [9] | composite z-score [10] | composite z-score (Albumin (Bos taurus)) | composite Z-score [11] | composite z-score [12] | composite z-score [13] | composite z-score [14] | composite z-score [15] | composite z-score [16] | composite z-score (Sam68 (KHDRBS1)) | composite z-score [17] | composite z-score [18]
O=C1C2C=CC(C(O)c3cccs3)N(Nc3ccc([N+](=O)[O-])cc3)C2C(=O)N1c1ccccc1 (stereo not given) | 0.759 | -0.6 | 0.318 | 0.439 | 0.123 | -0.0179 | 0.0684 | 0.668 | 1.01 | 0.69 | 0.523 | -0.506 (inactive) | 0.0105 | -0.0694 | 0.759 | 2.08 | 0.218 | 0.909 | 0.0721 | 0.585
C=CCNC(=O)[C@@H]1[C@H]2C(=O)O[C@H](c3ccccc3)[C@H](c3ccccc3)N2[C@H](c2ccc(OCCO)cc2)[C@@]12C(=O)Nc1ccc(C#CC3(O)CCCCCC3)cc12 | 1.12 | -2.43 | 0.367 | 0.92 | 0.0835 | -0.0203 | -0.278 | 0.822 | 0.699 | 1.35 | 0.692 | -0.058 (inactive) | 0.13 | -0.11 | 0.42 | 1.86 | 0.637 | 1.3 | 0.253 | 1.19
CC(=O)OCC1C2CC[C@H]3C(OCc4ccc(F)cc4C(F)(F)F)OC[C@]4(C)[C@H]3C2=C(CN4C(=O)OC(C)(C)C)[C@H](C)C1COC(C)=O (stereo not given in full) | 0.359 | -0.834 | -1.65 | 1.95 | 1.19 | 0.591 | 0.338 | 0.182 | -0.212 | 0.668 | 0.349 | -0.342 (inactive) | 0.16 | 0.117 | 0.807 | 0.826 | 0.95 | 0.0524 | -1.86 | 1.12
CC(C)N1C(=O)c2ccccc2[C@@H](C(=O)NCC(F)(F)F)[C@@H]1c1ccc(CO)cc1 | 0.124 | 0.568 | 0.0101 | -0.257 | -0.224 | -0.0334 | -0.0626 | 0.128 | 0.287 | -0.143 | -0.826 | 0.492 (inactive) | -0.1 | -0.07 | 0.587 | 0.425 | -0.282 | -0.28 | -0.474 | 0.104
O=C1O[C@@H](c2ccccc2)[C@@H](c2ccccc2)N2[C@@H](c3ccc(OCCO)cc3)[C@]3(C(=O)Nc4ccc(C#CC5(O)CCCCCC5)cc43)[C@@H](C(=O)O)[C@H]12 | 0.349 | -0.687 | 0.109 | 1.29 | 1.03 | -0.0495 | 0.0902 | -0.0047 | 0.835 | 0.987 | 0.572 | -0.014 (inactive) | 0.0745 | -0.0725 | 0.685 | 0.969 | 0.58 | 1.34 | -0.458 | 0.994
O=C1[C@@H]2[C@@H](CC(COc3ccccc3)=C([C@H](O)CCc3ccccc3)[C@@H]2CO)C(=O)N1Cc1ccccc1 | 0.778 | -2.21 | 0.399 | 0.615 | -0.346 | -0.1 | -0.0553 | -0.172 | 0.47 | 0.495 | 0.574 | 0.356 (inactive) | 0.15 | -0.148 | 0.42 | 1.05 | 0.424 | 0.582 | 0.249 | 0.929
CN1C(=O)C2C=CC(C(O)c3ccc(-c4ccccc4)s3)N(NC(=O)OC(C)(C)C)C2C1=O (stereo not given) | 0.399 | -0.204 | 0.285 | 2.28 | 0.902 | 0.055 | -0.279 | 1.38 | 1.52 | 1.62 | 0.886 | 0.43 (inactive) | 0.435 | 0.164 | 0.689 | 1.65 | 0.714 | 1.23 | 0.0094 | 0.996
COCCCNC(=O)[C@@H]1c2ccccc2C(=O)N(Cc2ccc(OC(F)(F)F)cc2)[C@H]1c1ccc(CO)cc1 | 1.1 | -0.223 | 0.0983 | 0.0389 | -0.269 | 0.0215 | -0.0035 | -0.553 | 0.378 | 0.516 | 0.348 | -0.274 (inactive) | -0.0074 | -0.174 | 0.529 | 1.22 | 1.28 | 0.859 | 0.286 | 0.874
C=C(COC)/C(=C/C[C@H](OC(C)=O)c1ccccc1OCCO)c1cc(C(=O)OC)ccc1OC | 0.992 | -1.91 | -0.138 | -0.471 | -1.12 | -0.124 | 0.13 | -0.194 | -0.134 | 1.63 | 0.524 | 0.131 (inactive) | -0.129 | -0.113 | 0.467 | 1.82 | -0.175 | 0.44 | -0.152 | 0.362
COC(=O)C1(Cc2ccccc2)C=C2C(=C(C)C(=O)C2C)CN1 (stereo not given) | -0.706 | 0.0597 | -0.479 | 1.92 | 0.536 | -0.0644 | -0.0035 | 1.68 | 1.8 | 0.242 | -0.0396 | 0.877 (inactive) | 0.0203 | 0.197 | 0.742 | 2.62 | 0.578 | -0.674 | 0.46 | -0.634
Cc1ccc(S[C@]2(C(=O)NC3CC3)CC(=O)N(C(C)C)[C@@H]2c2ccc(CO)cc2I)cc1 | 1.17 | -2.21 | -0.792 | -0.462 | -0.0946 | 0.191 | -0.372 | -0.519 | 1.74 | -0.0074 | 0.899 | -0.6 (inactive) | -0.364 | -0.2 | 0.7 | 1.16 | 0.048 | 0.238 | -1.06 | 0.0412
O=C1C[C@@](C(=O)NCc2ccccc2)(c2ccc([N+](=O)[O-])cc2)[C@@H](c2ccc(CO)cc2)N1C1CCCCC1 | 0.653 | -1.24 | 0.399 | -0.175 | -0.386 | 0.0273 | 0.0697 | 0.786 | 1.46 | 1.72 | -0.77 | 1.06 (inactive) | 0.14 | 0.0847 | 0.317 | 2.89 | 1.76 | 1.03 | 0.575 | 1.07
